In the library only some 22% were active in any assay of this set; here they are far more common.
Pf growth 96h – P. falciparum growth inhibition at 96 hour, primary screen for plastid delayed-death inhibitors; P. falciparum luciferase reporter growth, 96 h; Potency, µM (top dose mostly 28.7 µM), for inactives: top-dose activity change, negative = inhibition, actives largely listed as inhibitors; 320,000 compounds, 6.9% hits; AID 504834; further: potency means the concentration at half of the fitted maximal effect; on the % scale 0 is the no-effect control and ±100 the full control effect
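Luminescence readout: decreased luciferase signal marks inhibited growth of reporter-expressing P. falciparum in infected red cells (2% hematocrit, 0.05% parasitemia final), exposed to compound two generations (96 h, 37 C, 5% CO2).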
LmPK inh – LmPK (Leishmania mexicana) enzyme inhibition | 290,000 compounds, 0.37% hits | purified LmPK, Kinase-Glo ATP luminescence, 1 h | Potency, µM (titrated, usually from 57.5 µM), for inactives: at the top dose activity change, negative = inhibition, usual class: inhibitors; further: potency means the concentration at half of the fitted maximal effect; on the % scale 0 is the no-effect control and ±100 the full control effect
Target sequence (Q27686 whole entry, looked up): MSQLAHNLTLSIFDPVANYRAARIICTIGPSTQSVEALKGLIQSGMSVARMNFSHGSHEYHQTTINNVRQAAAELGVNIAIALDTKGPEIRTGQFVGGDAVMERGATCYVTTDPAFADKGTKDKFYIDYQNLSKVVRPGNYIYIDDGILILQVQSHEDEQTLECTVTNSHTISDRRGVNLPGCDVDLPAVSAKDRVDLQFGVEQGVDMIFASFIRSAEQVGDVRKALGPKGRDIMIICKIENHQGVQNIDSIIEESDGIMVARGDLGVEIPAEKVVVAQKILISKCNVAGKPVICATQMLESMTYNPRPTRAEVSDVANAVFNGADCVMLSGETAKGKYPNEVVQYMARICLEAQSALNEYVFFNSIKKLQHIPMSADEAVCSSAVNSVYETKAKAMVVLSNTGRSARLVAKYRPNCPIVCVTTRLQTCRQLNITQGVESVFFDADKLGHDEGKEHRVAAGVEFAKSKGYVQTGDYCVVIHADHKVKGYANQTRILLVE
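ATP generated from ADP (0.1 mM) and PEP (0.5 mM) by 0.1 nM LmPK over 1 h at room temperature (pH 7.2 imidazole buffer) was detected by coupled luciferase luminescence. Values were normalized to uninhibited and no-enzyme wells.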
Cycloheximide cs – affects cycloheximide protein synthesis inhibition readout, counter-screen; 300,000 compounds, 12% hits; cell reporter, cycloheximide protein synthesis inhibition counterscreen; AID 2314; max response, %; in the data active means max response mostly above about 13%, no sharp cut-off; inactive means mostly below about 14%; further: read at 38.3 µM for the half of the compounds with a filed dose; 0% is about no effect
Pf growth 48h – P. falciparum growth inhibition at 48 hours (one generation). P. falciparum luciferase growth in erythrocytes, 48 h. Potency, µM (top dose mostly 28.7 µM), inactives show at the top dose activity change, negative = inhibition, usual class: inhibitors. 310,000 compounds, 5.9% hits. AID 504832; further: potency means the concentration at half of the fitted maximal effect; on the % scale 0 is the no-effect control and ±100 the full control effect
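Compounds are pin-transferred into medium, infected erythrocytes (2% hematocrit, 0.1% parasitemia final) are added, and plates sit one parasite generation at 37 C in 5% CO2. Detection reagent is then added and luminescence measured.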
Shiga inhibitor – inhibitors of Shiga toxin in Vero cells; 290,000 compounds, 9.2% hits; Vero cells, Shiga toxin protein synthesis inhibition reporter; inhibition, % at 38.7 µM; in the data active means inhibition mostly above about 28%, no sharp cut-off; inactive means mostly below about 43%; further: 0% is about no effect
* marks the source's active call; other numbers are inactive results. Unless noted, the call rests on the fitted dose curve; in most records, active means well fitted inhibition curve with a large enough effect; inconclusive means small, poorly fitted or top-dose-only effect, or another doubt; inactive means no such curve, though single readings can be large or run the other way.

Results for Cc1nn(C)cc1S(=O)(=O)NCc1ccccc1Cl ?
Pf growth 96h: inconclusive; LmPK inh: -1%; Cycloheximide cs: 1; Pf growth 48h: 9%; Shiga inhibitor: -9

Results for O=C1[C@H]2[C@@H](c3ccc(F)cc3)N3C(=O)N(c4ccccc4)C(=O)[C@@]3(Cc3ccc(Cl)cc3)[C@H]2C(=O)N1C1CCCCC1 ?
Pf growth 96h: inconclusive; LmPK inh: -2%; Cycloheximide cs: -1; Pf growth 48h: inconclusive; Shiga inhibitor: 18

Results for CC(=O)NC1C(O)O[C@H](C(=O)O)[C@@H](O)[C@@H]1O (some centres not stated) ?
Cycloheximide cs: 14; Shiga inhibitor: -5

Results for c1cc2c(cc1-c1cnc3n1CCC3)OCCO2 ?
LmPK inh: -5%; Cycloheximide cs: 16; Pf growth 48h: 31%; Shiga inhibitor: 87*

Results for COc1ccc(NC(=O)CSc2nnc(-c3cccs3)n2N)c(OC)c1 ?
Pf growth 96h: 1%; Pf growth 48h: 31%

What do the screens show for `COc1cc(NC(=O)c2ccccc2)c(C)cc1NC(=O)CC(CC(=O)O)c1ccccc1` (configuration not stated)?
Pf growth 96h: 31%; LmPK inh: 2%; Cycloheximide cs: -4; Pf growth 48h: 76%; Shiga inhibitor: -6

Results for CCOC(=O)c1sc(NC(=O)Nc2ccccc2F)nc1C ?
Pf growth 96h: -56%; LmPK inh: -6%; Cycloheximide cs: 86*; Pf growth 48h: -1%; Shiga inhibitor: 75*

How did CC(=O)Nc1ccc(S(=O)(=O)N(C)Cc2cnn(C)c2)cc1 do in these assays?
Pf growth 96h: 78%; LmPK inh: -1%; Cycloheximide cs: 2; Pf growth 48h: 12%; Shiga inhibitor: -4

How did CCOc1ccc(/C=N/NC(=O)CN2CCSCC2)cc1 do in these assays?
Pf growth 96h: inconclusive; LmPK inh: 4%; Cycloheximide cs: 10; Pf growth 48h: 10%; Shiga inhibitor: -7

What do the screens show for `Cc1ccc(NC(=S)NC(NC(=O)c2ccco2)C(Cl)(Cl)Cl)cc1` (configuration not stated)?
LmPK inh: 1%; Cycloheximide cs: 7; Pf growth 48h: 4.7µM*; Shiga inhibitor: 1

How did Cc1cc(/C=N/NC(=O)c2cccc([N+](=O)[O-])c2)c(C)n1-c1ccccc1 do in these assays?
Pf growth 96h: -1%; LmPK inh: 1%; Cycloheximide cs: 34*; Pf growth 48h: 27%; Shiga inhibitor: 25

Results for CC(C)C(Nc1ncnc2c1oc1ccccc12)C(=O)O (configuration not stated) ?
Pf growth 96h: 4.7µM*; LmPK inh: -1%; Cycloheximide cs: -2; Pf growth 48h: 23%; Shiga inhibitor: 24

Results for O=C(/C(=C/O)N=Nc1cccc(C(F)(F)F)c1)c1ccccc1 ?
Pf growth 96h: inconclusive; LmPK inh: -10%; Cycloheximide cs: 9; Pf growth 48h: inconclusive; Shiga inhibitor: 46

How did COC(=O)c1cccc(NC(=O)c2ccco2)c1 do in these assays?
Pf growth 96h: inconclusive; LmPK inh: -4%; Cycloheximide cs: -3; Pf growth 48h: 116%; Shiga inhibitor: 4

Results for CCN(CC)CCNC(=O)CNC(=O)c1nn(-c2ccc(OC)cc2OC)c(=O)c2ccccc12 ?
Pf growth 96h: inconclusive; LmPK inh: 0%; Cycloheximide cs: -3; Shiga inhibitor: -6

What do the screens show for `CCO[C@@H]1OC(C(=O)N2CCN(Cc3ccccc3)CC2)=C[C@H](c2coc3ccccc3c2=O)[C@H]1CCCO`?
Pf growth 96h: 5.2µM*; LmPK inh: 1%; Cycloheximide cs: -2; Pf growth 48h: inconclusive; Shiga inhibitor: -9

Results for O=C(NCCC1=CCCCC1)c1ccc(Cl)cc1 ?
Pf growth 96h: 87%; LmPK inh: 0%; Cycloheximide cs: 33*; Pf growth 48h: 101%; Shiga inhibitor: 46

How did N=c1oc2ccccc2cc1-c1nc(-c2ccccc2)cs1 do in these assays?
Pf growth 96h: 23%; LmPK inh: 3%; Cycloheximide cs: 42*; Pf growth 48h: 39%; Shiga inhibitor: 45*

Results for CC(=O)Nc1nccc(-c2cc(-c3ccccc3)no2)n1 ?
Pf growth 96h: 114%; LmPK inh: -13%; Cycloheximide cs: 30*; Pf growth 48h: 191%; Shiga inhibitor: 53*

What do the screens show for `CCCOc1ccc(-c2nnc(N)s2)cc1`?
LmPK inh: -23%; Cycloheximide cs: 40*; Pf growth 48h: -6%; Shiga inhibitor: 105*

Results for CCc1ccc(Nc2nnc(SCC(=O)Nc3ccc(C(=O)O)cc3)s2)cc1 ?
Pf growth 96h: 196%; LmPK inh: -19%; Cycloheximide cs: -3; Pf growth 48h: 4.7µM*; Shiga inhibitor: -6
